Test results: PubChem BioAssay AID686979 (National Center for Advancing Translational Sciences (NCATS), 2013)
Screen size: about 420,000 compounds; about 50,000 (12%) were called active. Inconclusive results (about 26%) are left out. This is one part of a sample in which actives are shown more often than they occur. Values without a mark were called inactive. Calls come from the whole dose curve; as a rule, active = well fitted inhibition curve with a large enough effect; inconclusive = small, poorly fitted or top-dose-only effect; inactive = flat fitted curve, though single readings scatter.

Test: qHTS for Inhibitors of human tyrosyl-DNA phosphodiesterase 1 (TDP1): qHTS in cells in presence of CPT; note: nearly all actives have a fitted effect of over 55% in size
Details: chicken DT40 Tdp1-/-;hTDP1 cells + 20 nM CPT, ATP luminescence, 48 h; series mostly up to 46.2 µM; activity change, negative = growth inhibition: at the top concentration
Method in brief: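 Cell growth measured by CellTiter-Glo luminescence after a minimum 48 h, 37 C compound exposure with 20 nM CPT in Tdp1-knockout DT40 cells stably expressing hTDP1, seeded 400/well; qHTS titration format.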
% is set by controls: 0 for no effect and ±100 for the full control effect; potency is the fitted concentration of half-maximal effect.

SMILES | activity change, negative = growth inhibition | Potency
O=C(OCC(=O)N1CCN(c2ccccc2)CC1)c1ccc([N+](=O)[O-])s1 |  | 10.3 µM (active)
N#Cc1cccc(Nc2c3c(nc4ccccc24)CCCC3)c1 |  | 18.4 µM (active)
CC(=O)N1CCc2cc(Br)cc(S(=O)(=O)CCC(=O)Nc3c(C)n(C)n(-c4ccccc4)c3=O)c21 | -6% | 
COc1cccc(C(=O)Nc2ccc3nc4n(c(=O)c3c2)CCCCC4)c1 |  | 20.6 µM (active)
COCCCNC(=S)N(Cc1ccccc1)Cc1ccc(F)cc1 | -7.85% | 
Cn1c(CCc2ccccc2)nnc1SCC(N)=O | -1.76% | 
COc1ccc(CCNc2nc3ccc(C)cc3n3cnnc23)cc1OC |  | 14.6 µM (active)
CC(C)(C)c1ccc(C(=O)Nc2ccc3c(c2)CCCN3C(=O)c2cccs2)cc1 |  | 5.8 µM (active)
COc1cc(N=Cc2c(O)c3ccccc3oc2=O)c(OC)cc1Cl | -28.4% | 
COc1ccc(OCCCCN2CCC(C)CC2)cc1 | -3.58% | 
O=C(CN1CCC(NC(=O)Nc2ccccc2)CC1)Nc1cccc([N+](=O)[O-])c1 | 6.65% | 
COCc1cc(C)nc2sc(C(=O)NC3CCCCC3)c(N)c12 | -21.3% | 
CCOc1ccc(N(C(=O)c2snc(C(N)=O)c2N)C(C(=O)NCC2CCCO2)c2c[nH]c3ccccc23)cc1 (configuration not stated) | -75.3% | 
COc1ccc(S(=O)(=O)N2CCN(CC(=O)N3c4ccccc4CC3C)CC2)cc1OC (configuration not stated) | 0.557% | 
CCCCCCCC1(C)NC(=O)N(CC(=O)Nc2cc(C)on2)C1=O (configuration not stated) | -1.42% | 
Oc1ccc(-c2cccc(-c3ccc(O)cc3)c2)cc1 | -21.4% | 
C[C@@H](NC(=O)OC(C)(C)C)c1nnc(S(=O)(=O)Cc2ccccc2)o1 |  | 0.651 µM (active)
COc1ccc(S(=O)(=O)N(CCCN2CCCC2=O)Cc2cc3c(C)ccc(C)c3[nH]c2=O)cc1 | -28.9% | 
CCOc1cc(/C=N/NC(=O)c2ccncc2)cc(Br)c1O | -2.85% | 
CC(C)N=C1CCCC1C(=S)SSC(=S)C1CCCC1=NC(C)C (configuration not stated) |  | 0.0366 µM (active)
CCN1C(=O)C(=O)N(CC(=O)Nc2cc(C)ccc2C)C1=O | -3.8% | 
Cc1cc(OCC(=O)NCC(O)c2ccccc2)c2c(C)c(C)c(=O)oc2c1 (configuration not stated) | -26.3% | 
Cc1ccc(NC(=S)N(Cc2ccco2)C(C)c2cccs2)cc1 (configuration not stated) | -11.9% | 

SMILES | activity change, negative = growth inhibition | Potency
CCOC(=O)c1cc2c(=O)n3ccccc3nc2n(CC2CCCO2)c1=NC(=O)c1ccccc1F (configuration not stated) | -14.2% | 
CC1(C)N=C(N)NC(Nc2ccc(Cl)cc2)=N1 | -13.1% | 
Cc1n[nH]c(=O)n1-c1ccc(C(C)C)cc1 | 8.79% | 
COc1cc(C(=O)OCC(=O)N(CC(C)C)C2CCS(=O)(=O)C2)ccc1OCC(C)C (configuration not stated) | -4.05% | 
Cc1ccc(SCC(=O)NNC(=O)c2ccc(S(C)(=O)=O)cc2)cc1 | 4.79% | 
Nn1c(SCC(=O)NC2CCCC2)nnc1-c1ccccc1F | -15.8% | 
Cc1ccccc1Nc1nc(N)nc(CSc2ccccc2)n1 | 11.7% | 
Cc1cc(C)cc(C(=O)NCCN2CCOCC2)c1 | 0.936% | 
Cc1cc(C)c(S(=O)(=O)N2C=CC(C(F)(F)F)=NCC2)c(C)c1 | 2.91% | 
CO[C@H]1[C@@H]2C=CO[C@@H](O[C@H]3O[C@@H](CO)[C@H](O)[C@@H](O)[C@@H]3O)[C@@H]2[C@@]2(CO)O[C@@H]12 | -14.4% | 
CCN(CC(=O)Nc1c(F)cccc1F)C(=O)c1ccc(Sc2nncn2C)c([N+](=O)[O-])c1 | 1.9% | 
CC(=O)NC(=O)c1ccccc1O | 1.83% | 
COCCCNS(=O)(=O)c1cccc(S(=O)(=O)c2cccc(S(=O)(=O)NCCCOC)c2)c1 | -26.2% | 
N#CCCN(C(=O)COC(=O)C1CCN(c2ccc(C(F)(F)F)cn2)CC1)c1ccc(F)cc1 | -17.8% | 
O=S(=O)(c1cccc(C(F)(F)F)c1)N1CCN(c2nc(-c3cccs3)nc3ccccc23)CC1 | 4.24% | 
CCOC(=O)c1cc(OC(=O)c2ccccc2Cl)n(-c2ccccc2)n1 | -13.5% | 
COc1ccc(CN2C3CCCC2CC(NC(=O)c2cccc(F)c2)C3)cc1 (configuration not stated) | -14.7% | 
S=C(NC1CCCCC1)NN1CCOCC1 | -5.84% | 
Cc1ccccc1NC(=O)Cn1cc(C(=O)C2CC2)c2ccccc21 | -24.4% | 
O=C(Cc1ccc(Br)cc1)NCCN1CCOCC1 | 17.8% | 
CN1CCn2cnc(C(=O)NCC(=O)OC(C)(C)C)c2C1=O | -1.95% | 
Cc1cc(C)nc(S/C=C/C(=O)c2ccccc2)n1 |  | 2.06 µM (active)
Cn1c(=O)c2c(nc(NCc3ccccc3)n2CC(N)=O)n(C)c1=O | -18% | 

SMILES | activity change, negative = growth inhibition | Potency
O=S(=O)(NCCS(=O)(=O)N1CCN(c2ccccc2)CC1)c1ccc(Cl)cc1 | -9.4% | 
COc1cccc(CNC(=O)C(NS(=O)(=O)c2ccc3nc(C)sc3c2)C(C)C)c1 (configuration not stated) | 1.78% | 
Cc1cc(C)c(NC(=S)N2CCCC2C(=O)O)c(C)c1 (configuration not stated) | -28.7% | 
CC(NC(=O)CCc1cn(Cc2ccccc2Cl)c2ccccc12)c1ccccc1 (configuration not stated) |  | 20.6 µM (active)
N#Cc1cccc(CSc2ncnc(N)n2)c1 | -17.8% | 
Cc1ccc(S(=O)(=O)Nc2ccc3c(c2)C(=O)N([C@H](C)CO)C[C@@H](C)[C@@H](CN(C)C(=O)Nc2cccc4ccccc24)O3)cc1 |  | 20.6 µM (active)
Cc1cc(/C=C(/C#N)C(=O)Nc2ccc(Cl)cc2)c(C)n1-c1cccnc1 | -22% | 
O=C(O)c1ccc(NC(=O)c2ccc(COc3ccc(Cl)cc3)o2)cc1 | -22.3% | 
N#Cc1c(-c2ccccc2)nc(SCc2ccc([N+](=O)[O-])cc2)[nH]c1=O | -20% | 
CC(=O)Nc1ccc(NC(=O)CS(=O)(=O)c2cn(CC(=O)N3CCCCC3)c3ccccc23)cc1 | -10.5% | 
Cc1ccc(SCC2=NNC(=O)C2)cc1 | -7.49% | 
Cc1ccc(C(=O)NCC(=O)OCc2nnc(-c3ccccc3)o2)cc1 | 8.86% | 
COc1cccc(NC(=O)C(=O)NCC(c2ccc3c(c2)OCO3)N2CCN(C)CC2)c1 (configuration not stated) | -23.2% | 
Cc1cc(C(C)(C)C)oc1C(=O)N(CC(=O)NC1CCCC1)Cc1ccc(Cl)cc1 |  | 9.2 µM (active)
COC(=O)c1ccc(C(=O)NC2CC(C)(C)Cc3c2cnn3-c2ccc(F)cc2)nc1 (configuration not stated) |  | 1.84 µM (active)
COc1cc(C(O)c2nc(-c3cccc(C(=O)O)c3)cs2)ccc1F (configuration not stated) | 7.12% | 
Cc1ccc(C(=O)NC(=S)Nc2ccc(N3CCOCC3)cc2)cc1 | -29.5% | 
O=C(Nc1c[nH]c(=O)[nH]c1=O)OCc1ccccc1 | -14.3% | 
CCOC(=O)N1CCN(C(c2cccnc2)c2ccc3cccnc3c2O)CC1 (configuration not stated) |  | 3.66 µM (active)
C=CCn1nc(-c2ccccc2)c2c(C)onc2c1=O | 8.61% | 
Cc1ccc(NC(=O)c2cc(-c3ccccc3O)n[nH]2)cc1C | -22% | 
